In PubChem BioAssay AID463173 (ICCB-Longwood Screening Facility, Harvard Medical School, 2010) one finds survival data, which are given here for 25 compounds.

Hit rate of the full screen: of about 52,000 compounds, about 1,700 (3.3%) were called active. The entries come from a sample that favours actives as a whole. A number with no mark means an inactive call. Cut-off read from the data, not from the text of the source: active = survival mostly below about 52% (no sharp cut-off); inactive = mostly above about 56%.

The test system of this assay is Wild type. Nature of the assay: growth inhibition of S. aureus wild type versus tarO mutant, primary screen, teichoic acid synthesis inhibitors, RN4220, OD600 (AID 463173). Conditions: S. aureus RN4220 wild type/DeltatarO growth, OD600, 18 h, hits give low values, screened at 18.75 µg/mL (by protocol).
Take `CCSc1oc(-c2ccc(F)cc2)nc1S(=O)(=O)c1ccc(C)cc1`: the survival was 41%.
Regarding `COc1ccc(-c2noc(CN(C(=O)COc3cc(C)c(Br)c(C)c3)C(C)C)n2)cc1`, the survival is 7% (active).
As for `CCc1c(C)nc2nncn2c1NCc1ccccc1`, the figure is 86%; as for `O=C(Nc1cccc(Cl)c1)C1CCCN(c2ncnc3c2nc2n3CCCCC2)C1` (stereo not given), 36%; as for `CN(C)CCN(Cc1ccccc1)S(=O)(=O)c1ccc2[nH]c(=O)ccc2c1`, 76%.
The same measure for `CC(C)Oc1ccccc1-c1nc(SCC(=O)c2ccc(F)cc2)n[nH]1`: -5% (active).
The same measure for `CCOC(=O)Cn1c(=O)n(CC2CCCO2)c2nc(-c3ccccc3)nc(C(N)=O)c21` (stereo not given): 56%; for `CCN(CC)C(=O)c1ccc(Nc2nnc(-c3ccc(C)c(S(=O)(=O)NC)c3)c3ccccc23)cc1`: 79%.
On to `COc1ccc(-c2noc(CN(C(C)C)S(=O)(=O)c3ccc(Br)cc3)n2)cc1`, for which the survival is 81%.
As for `Cc1ccc(CN2CCCN(Cc3c(C)cc(C)cc3C)S2(=O)=O)cc1`, the figure is 63%; as for `CC1Cc2ccccc2N1C(=O)c1cc2n(n1)C(C(F)(F)F)CC(c1ccco1)N2` (stereo not given), 110%; as for `CCCCn1c(=N)n(CCOc2ccccc2OC)c2ccccc21`, 81%.
As for `Cc1ccc(C)c(N2CCN(C(=O)c3cn(CC(C)C)c(=O)c4c3c3ccccc3n4C)CC2)c1`, the figure is 17% (active); as for `CCc1ccc(NC(=O)Cn2ncc3c(C)n(Cc4cccc(Cl)c4)c(C)c3c2=O)cc1`, 86%; as for `CCOC(=O)CSc1ncnc2c1c(-c1ccccc1)cn2-c1ccc(OC)cc1`, 75%.
The same measure for `Cc1nc2c(C(=O)NCc3ccccc3)c[nH]n2c(=O)c1Cc1ccccc1Cl`: 22%; for `CCCc1nc2ccccc2c(NC(=O)CN(CC)CC)c1CC`: 103%; for `Cc1ccc(NC(=O)N2CC3CCCN3c3ccccc32)cc1Cl` (stereo not given): 83%.
Turning to `CN(Cc1ccccc1)C(C(=O)NC1CCCCC1)c1ccc(Cl)cc1` (stereo not given), the survival is 74%.
Regarding `COc1ccc(-c2noc(Cn3c(=O)c4ccccc4n(CC(=O)Nc4cccc(OC)c4)c3=O)n2)cc1`, the survival was 82%.
The same measure for `O=C1CC(c2ccccc2)Sc2ccccc2N1Cc1ccccc1F` (stereo not given): 96%.
Turning to `CC(=O)c1cccc(NC(=O)c2cc(-c3ccc4c(c3)OCCO4)on2)c1`, the survival was 77%.
The same measure for `CC(C)(C)OC(=O)N1CCC2(CC1)C(C#N)=C(N)OC1=C2C(=O)CCC1`: 104%; for `Cc1ccc(NC(=O)C2C3C=CC4(O3)C2C(=O)N(c2ccccc2F)C4C(=O)NC2CCCC2)cc1` (stereo not given): 84%.
In the case of `CCN(CC)C(=O)CSc1nnc(COc2ccc(Br)cc2)o1`, the survival is 102%.
